Assay outcomes from PubChem.
Hits are enriched below; roughly 0.47% of the tested compounds scored in any of these assays.
AID inh – Primary qHTS assay for inhibitors of Activation Induced Cytidine Deaminase (AID): AID signal. Single-stranded DNA cytosine deaminase (Homo sapiens), Q9GZX7. hit rate 0.32% among 91,000. AID deamination FRET fluorescence, UDG-coupled, 4 h. Potency, µM (series often up to 115 µM), actives largely listed as inhibitors; note: nearly all actives have a fitted effect of over 25% in size
Target sequence (Q9GZX7 whole entry, looked up): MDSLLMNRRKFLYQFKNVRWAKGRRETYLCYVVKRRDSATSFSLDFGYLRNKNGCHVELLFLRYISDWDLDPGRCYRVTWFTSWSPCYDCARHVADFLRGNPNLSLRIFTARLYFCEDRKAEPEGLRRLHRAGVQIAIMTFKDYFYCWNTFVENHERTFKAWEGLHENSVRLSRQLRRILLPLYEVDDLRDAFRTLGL
UDG counterscr – Primary qHTS assay for inhibitors of Activation Induced Cytidine Deaminase (AID): UDG Counterscreen signal. FRET deamination/UDG coupled assay, UDG read, 4 h. Potency, µM (series often up to 115 µM), for the others: top-dose activity change, negative = inhibition, hits mostly inhibitors. hit rate 0.14% among 91,000. AID 1347430, 2020; note: nearly all actives have a fitted effect of over 65% in size
An asterisk follows results filed as active; i = inactive; ? = inconclusive. Calls come from the whole dose curve; as a rule, active = well fitted curve in the direction sought with a large enough effect; inconclusive = small, poorly fitted or top-dose-only effect, or another doubt; inactive = no such curve, though single readings can be large; an effect the other way counts as inactive or inconclusive. % is set by controls: 0 for no effect and ±100 for the full control effect; potency is the fitted concentration of half-maximal effect.

SMILES	AID inh	UDG counterscr
NNCc1cccnc1	i	-6%
CC12CNCC(C)(CNC1)C2=O	?	50µM*
CC(NCCc1ccccc1)c1ccccc1 (stereo not given)	i	-5%
COc1ccc(CCNCc2ccc(Br)cc2)cc1	i	7%
O=c1c2ccccc2nc(/C=C/c2cccc3ccccc23)n1-c1ccccc1Cl	?	89µM*
CN(N=O)c1cc(O)ccc1O	28µM*	-19%
C[C@@H]1[C@@H]2Cc3ccc(O)cc3[C@@]1(C)CCN2CC1CC1	i	0%
CC(C)(C)CC(C)(C)NCCc1ccccc1	i	-5%
O=C(O)c1cc(I)cc(I)c1I	i	5%
